Bioassay records as filed in PubChem.
Rab9 prom act – qHTS Assay for Rab9 Promoter Activators; Huh7 Rab9 promoter-luciferase reporter, luminescence, 24 h; Potency, µM (titrated, usually from 9.22 µM), inactives show top-dose activation, negative = inhibition, usual class: activators; AID 485297, 2010; 320,000 compounds, 2.8% hits; also: % of control where 0% means no effect; nearly all actives have a fitted effect of over 60% in size
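Stable Rab9-luc Huh7, 1500 cells/well, 2 h settle; cmpd in DMSO, 24 h, 37 °C/5% CO2; luciferase reagent 10 min RT; luminescence.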
ELG1 genotoxic – qHTS screen for small molecules that induce genotoxicity in human embryonic kidney (HEK293T) cells expressing luciferase-tagged ELG1; HEK293T ELG1-luciferase reporter, luminescence, 16 h; Potency, µM (series often up to 46 µM), for inactives: at the highest dose activity change, positive = activation, hits mostly activators; 330,000 compounds, 1.3% hits; AID 504466, 2011; also: % of control where 0% means no effect; nearly all actives have a fitted effect of over 60% in size
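Quantitative HTS format in 1536-well plates. HEK293T ELG1-luciferase reporter cells receive test compound and are incubated 16 hr at 37 °C, 5% CO2; ONE-Glo added, 30 min room temperature, then luminescence read.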
FLuc counter – qHTS profiling assay for firefly luciferase inhibitor/activator using purifed enzyme and Km concentrations of substrates (counterscreen for miR-21 project); purified FLuc, Km substrates, luminescence inhibition; 360,000 compounds, 6.9% hits; Luciferin 4-monooxygenase (Photinus pyralis), P08659; Potency, µM (series often up to 57.5 µM), without a hit: at the highest dose activity change, negative = inhibition, actives largely listed as inhibitors; AID 588342, 2011;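 also: plate controls were vehicle for no effect and reference inhibitor for full effect; nearly all actives have a fitted effect of over 55% in size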
Target sequence (P08659 whole entry, looked up): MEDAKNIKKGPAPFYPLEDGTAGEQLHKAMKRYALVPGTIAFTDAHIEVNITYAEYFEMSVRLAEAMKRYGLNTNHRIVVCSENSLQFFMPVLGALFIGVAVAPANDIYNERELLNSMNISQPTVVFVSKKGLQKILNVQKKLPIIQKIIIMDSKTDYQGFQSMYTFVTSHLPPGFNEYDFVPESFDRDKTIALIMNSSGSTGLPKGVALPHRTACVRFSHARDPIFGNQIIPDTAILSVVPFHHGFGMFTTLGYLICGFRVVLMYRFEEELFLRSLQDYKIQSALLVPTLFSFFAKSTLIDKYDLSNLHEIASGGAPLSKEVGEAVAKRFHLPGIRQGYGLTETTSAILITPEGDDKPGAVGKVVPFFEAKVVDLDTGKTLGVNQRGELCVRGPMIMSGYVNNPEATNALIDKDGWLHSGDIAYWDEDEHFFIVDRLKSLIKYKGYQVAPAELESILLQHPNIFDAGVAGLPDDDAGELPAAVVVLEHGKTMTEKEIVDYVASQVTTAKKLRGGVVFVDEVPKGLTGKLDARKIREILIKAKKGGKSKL
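Biochemical qHTS of compounds, final roughly 60 µM downward over six points, against 10 nM purified firefly luciferase using Km concentrations of substrates (10 uM D-luciferin, 10 uM ATP) in Tris acetate pH 7.5 buffer; luminescence output.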
NPC1 promoter act – qHTS Assay for NPC1 Promoter Activators. Huh7 NPC1 promoter luciferase reporter, 24 h. Potency, µM (series often up to 9.22 µM), inactives show at the highest dose activation, actives largely listed as activators. 320,000 compounds, 2.4% hits; also: % of control where 0% means no effect; nearly all actives have a fitted effect of over 60% in size
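Stably transfected Huh7 (NPC1 promoter→luciferase), 1500 cells/well in Opti-MEM + 10% FBS, 2 h settle, then compound 24 h at 37 °C. Luminescence after 10 min with Amplite reagent.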
SMN2 splice enh – qHTS Assay for Enhancers of SMN2 Splice Variant Expression. HEK293 SMN2-luciferase splicing reporter, luminescence, 30-36 h. Potency, µM (doses to about 46.1 µM), without a hit: at the top dose activity change, positive = activation, usual class: activators. 210,000 compounds, 2.8% hits. AID 1458, 2008; also: % of control where 0% means no effect; nearly all actives have a fitted effect of over 55% in size
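HEK293 cells carry an SMN2 minigene-luciferase reporter in which exon 7 inclusion puts luciferase in frame. Cells were seeded at 2000 cells/well, attached for 10-12 hours, then exposed to compounds for 30-36 hours at 37C before ONE-Glo luminescence.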
ELG1 repair inh – qHTS screen for small molecules that inhibit ELG1-dependent DNA repair in human embryonic kidney (HEK293T) cells expressing luciferase-tagged ELG1. HEK293T ELG1-luciferase reporter, luminescence, 16 h; DNA damage induced by 5-fluorouridine. 330,000 compounds, 2.3% hits. Potency, µM (series often up to 46.1 µM), for inactives: at the top dose activity change, negative = inhibition, hits mostly inhibitors; also: % is scaled to controls: 0 for no effect and ±100 for the full control effect; nearly all actives have a fitted effect of over 55% in size
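Quantitative HTS, concentration-response format. 2,000 cells/well co-treated with 5-fluorouridine and compound, 16 hr in 5% CO2 at 37 °C; ONE-Glo luminescence read after 30 min.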
Numbers without * were called inactive; ? = inconclusive; . = no result given; ! = not active in a repeat; [ ] = dose if it differs, or a comment. An excerpt weighted towards active compounds, which were near 9.4% of everything screened. Calls follow the shape of the dose curve; as a rule, active = well fitted curve in the direction sought with a large enough effect; inconclusive = small, poorly fitted or top-dose-only effect, or another doubt; inactive = no such curve, though single readings can be large; an effect the other way counts as inactive or inconclusive. Potency is read from the fitted curve at half-maximal effect.

SMILES	Rab9 prom act	ELG1 genotoxic	FLuc counter	NPC1 promoter act	SMN2 splice enh	ELG1 repair inh
CCOC(=O)c1ccc(N2CCN(c3ccccc3F)CC2)c(NC(=O)Nc2cccc(OC)c2)c1	-14.2%	-11.1%	-2.2%	-4.0%	-45.2%	16.4µM*
COc1cc(CN2CCCCC2)cc2cc(C(=O)O)c(=O)oc12	.	.	.	.	-7.8%[9.22 µM]	.
O=C(Nc1ccc(Br)cn1)c1ccc(Br)s1	0.794µM*	?	4.26µM*	?	.	?
CCCN1C(=O)C(=O)N(CC(=O)c2cc(C)n(C3CC3)c2C)C1=O	1.41µM*	?	?	2.82µM*	.	?
COc1ccc(Cn2c(CCC(=O)NCc3cccc(Cl)c3)nc3cccnc32)cc1	.	.	-7.6%	.	5.4%	.
COc1ccc(C(CC(=O)NCc2ccccc2Cl)N2Cc3ccccc3C2=O)cc1OC (centres undefined)	.	.	3.0%	.	.	.
Cc1ccc(C(=O)NNc2c3ccccc3nc3ccccc23)cc1	-4.7%	-27.5%	?	-3.7%	.	?
S=C(NCCSCc1c(Cl)cccc1Cl)Nc1ccccc1	-1.1%	-9.5%	-12.5%	-0.9%	14.0%	-25.4%
Cc1ccc(S(=O)(=O)/N=C(/Sc2ccccc2C(=O)O)c2ccccc2)cc1	2.4%	1.5%	-4.0%	-0.6%	.	0.0%
Cc1nn(-c2ccc(N3CCCC3)nn2)c(C)c1CCC(=O)Nc1ccccc1	.	.	-5.6%	.	.	.
N/C(=N\OC(=O)CCC1CCCCC1)c1cccc([N+](=O)[O-])c1	8.7%	2.3%	10.7µM*	9.4%	-2.5%	?
CC(=O)N(CCc1ccccc1C)Cc1cc2ccc(C)cc2[nH]c1=O	-2.8%[1.84 µM]	-6.6%	-0.8%	-2.2%	.	16.4µM*
CCOC(=O)/C(C#N)=C\c1cc(C)n(-c2ccccc2)c1C	1.78µM*	?	0.426µM*	1.58µM*	-65.5%	?
Cc1cccc(C(=O)N=c2sccn2C)c1[N+](=O)[O-]	?	10.3µM*	15.1µM*	2.82µM*	.	?
CCOc1ccc(-c2nc3cc(NC(=O)COc4cccc(C)c4)ccc3o2)cc1	.	.	-13.3%	.	-4.9%	.
O=C(O)/C=C\C(=O)Nc1ccc(N2CCN(c3ccc(Cl)cc3)CC2)cc1	-14.5%	-1.0%	15.1µM*	-7.3%	.	-2.5%
c1ccc2[nH]c(NN=C3CCCCCC3)nc2c1	3.55µM*	?	3.38µM*	9.9%	11.2µM*	?
COc1cc(NC(=S)Nc2ccc3c(c2)OCCO3)cc(OC)c1OC	14.3%	10.7%	-18.9%	4.9%	.	?
CCc1nnc(NC(=O)CSc2ccc(-c3ccc(F)cc3)nn2)s1	-3.0%	?	10.7µM*	2.1%	?	13.1%
CCCOC(=O)c1ccc(NC(=O)COC)cc1	6.4%	?	?	2.3%	0.5%	?
CCc1nn(CC(=O)NCc2ccc(OC)cc2OC)c(=O)c2cc3c(OC)cccc3n12	.	.	-3.9%	.	1.3%	.
CCN(CC)S(=O)(=O)c1ccc(NC(=O)c2c(C)oc3ncnc(N4CCCCC4)c23)cc1	.	.	-5.2%	.	.	.
CCc1ccc(CSc2nccn2-c2ccccc2)cc1	0.3%	0.1%	-1.5%	-3.1%	-3.4%	2.2%
O=c1c2sc3ccccc3c2n(Cc2cccc(Cl)c2)c(=O)n1Cc1ccc(F)cc1	.	.	0.3%	.	-12.0%	.
Cc1ccc(NC(=O)Cc2ccccc2F)cc1S(=O)(=O)N1CCCCCC1	-3.7%	-3.1%	-2.3%	-0.6%	.	11.6µM*
SMILES	Rab9 prom act	ELG1 genotoxic	FLuc counter	NPC1 promoter act	SMN2 splice enh	ELG1 repair inh
CC(=O)N1CC=CC1(C)C(=O)NCC1CC1 (centres undefined)	.	.	.	.	11.2µM*	.
O=C(Nc1cc(S(=O)(=O)N2CCOCC2)ccc1N1CCCC1)c1ccc2c(c1)S(=O)(=O)c1ccccc1C2=O	-3.7%	-4.4%	-19.6%	-3.4%	-11.9%	10.3µM*
CC(C)(C)c1ccc(S(=O)(=O)N2CCC(Oc3ccc(-n4cnnn4)cc3)CC2)cc1	.	.	1.9%	.	4.4%	.
NC(=O)C1CCN(c2ncnc3c2c(-c2ccccc2)cn3-c2ccccc2)CC1	-1.9%	-20.5%	-2.0%	-2.8%	1.2%	16.4µM*
Cc1noc(C)c1C(=O)OCC(=O)c1cc(C)n(Cc2ccccc2Cl)c1C	?	16.4µM*	10.7µM*	?	-21.1%	?
Cc1ccc(OCC(=O)Nc2ccccc2F)cc1C	?	10.3µM*	9.53µM*	21.9%	.	?
CCc1ccc(S(=O)(=O)Nc2ccc3[nH]c(=O)sc3c2)cc1	.	.	-16.6%	.	.	.
COc1ccc(Cl)cc1-c1n[nH]c(=S)n1Cc1ccccc1	0.0%	-2.6%	1.2%	-1.8%	.	-2.0%
COc1cc2c(C(=O)N3CCN(c4ccc(F)cc4)CC3)cn(CC(C)C)c(=O)c2cc1OC	.	.	-1.7%	.	6.6%	.
CCCCC(=O)OCC(=O)c1[nH]c(C)c(C(=O)OCC)c1C	-1.5%	12.4%	1.9µM*	0.1%	27.4%	?
COc1ccc(S(=O)(=O)c2c(Nc3cccc(C)c3C)sc(C(=O)c3ccccc3)c2N)cc1	.	.	5.4%	.	-11.2%	.
Cc1cc2nn(-c3ccc(F)cc3)nc2cc1NC(=O)c1cccc2ccccc12	.	.	4.0%	.	-2.6%	.
O=C(O)c1cccc(N/N=C/c2ccc(F)c(F)c2)c1	0.282µM*	?	0.338µM*	0.282µM*	1.12µM*	?
O=C(NNC(=O)c1ccc(F)cc1)c1ccncc1	-0.5%	-1.6%	-0.1%	1.6%	.	-2.3%
Cc1cc(S(=O)(=O)C(CNC(=O)COc2ccc(Cl)cc2)c2cccs2)ccc1F (centres undefined)	.	.	-10.1%	.	.	.
Cc1ccc(NC(=O)N(Cc2cccs2)Cc2cc3cc4c(cc3[nH]c2=O)OCO4)cc1	-2.4%	-1.1%	-16.8%	-3.7%	-22.3%	20.6µM*
CCOC(=O)C1CCN(C(=O)C2CCN(c3nnc(C)c4c(C)n(-c5ccccc5)nc34)CC2)CC1	.	.	0.4%	.	.	.
Cc1ccc(C(=O)Nc2cccnc2Cl)cc1Cl	?	18.3µM*	16.9µM*	?	.	?
N#CCCN1CCN(C(=S)c2ccc(-c3cccc(Cl)c3)o2)CC1	?	?	19µM*	22.1%	20.4%	?
C[C@H](NC(=O)c1ccccc1)C(=O)Nc1nc(-c2ccccn2)cs1	-3.3%	-8.6%	-7.7%	4.3%	-54.8%	7.3µM*
CCCCCC(=O)N1CC2(CC(c3cccc(NC(=O)COc4ccc(Cl)cc4)c3)=NO2)C[C@@H]1C(N)=O (some centres undefined)	-4.5%	-10.4%	13.5µM*	-0.6%	.	?
CC(C)CC(=O)Nc1ccc2ccccc2c1	?	-2.2%	-1.6%	-6.4%	?	?
